Screens: PubChem, National Center for Advancing Translational Sciences (NCATS)
Compounds with a hit are over-represented: about 21% of the library has one in this group of screens.
HCMV antiviral = human cytomegalovirus inhibition; HFF cells, HCMV-luciferase reporter, 72 h; active compounds read low; activity change, negative = inhibition, % at 57.5 µM; 4.5% of 410,000 active; AID 1259415; in the data active = activity change below about -60%; inconclusive = no clear call, values can overlap the other calls; inactive = above about -39%; also: % is scaled to controls: 0 for no effect and ±100 for the full control effect
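Inhibition of viral replication was scored as loss of reporter luminescence in HFFs infected with HCMV-luciferase (MOI 1 PFU/cell) for 72 h; compounds tested at 2 doses, normalized to buffer and Salinomycin controls.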
Shiga inhibitor = blocks Shiga toxin action in Vero cells; AID 2315; 9.2% of 290,000 active; inhibition, % at 38.7 µM; Vero cells, Shiga toxin protein synthesis inhibition reporter; in the data active = inhibition mostly above about 28%, no sharp cut-off; inactive = mostly below about 43%; also: 0% is about no effect
CHX counter = counter-screen for Shiga toxin inhibitors: cycloheximide protein synthesis inhibition | cell reporter, cycloheximide protein synthesis inhibition counterscreen | max response, % | 12% of 300,000 active | AID 2314; in the data active = max response mostly above about 13%, no sharp cut-off; inactive = mostly below about 14%; also: read at 38.3 µM for the half of the compounds with a filed dose; 0% is about no effect
HCV inhibitor = blocks hepatitis C virus | Huh7.5.1 HCVcc-Cre infection, luciferase reporter, 44 h | Potency, µM (series often up to 41.8 µM), without a hit: at the top dose activity change, negative = inhibition, hits mostly inhibitors | 3.4% of 340,000 active; also: potency is read from the fitted curve at half-maximal effect; % is scaled to controls: 0 for no effect and ±100 for the full control effect
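Infectious HCV cell culture screen: compound-treated cells (1,000/well, pre-plated 4 h) are infected with HCVcc-Cre at roughly 0.5 moi and grown 44 h. Infection is quantified by luciferase signal after 15 min substrate incubation at room temperature.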
Pf growth 48h = inhibits P. falciparum growth in the first generation, 48 h; P. falciparum luciferase growth in erythrocytes, 48 h; Potency, µM (highest dose often 28.7 µM), for inactives: at the top dose activity change, negative = inhibition, hits mostly inhibitors; 5.9% of 310,000 active; also: potency is read from the fitted curve at half-maximal effect; % is scaled to controls: 0 for no effect and ±100 for the full control effect
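Read-out is firefly luciferase luminescence from an integrated reporter in P. falciparum, so falling signal marks reduced parasite growth. Infected erythrocytes were at 2% hematocrit and 0.1% parasitemia (final) in Albumax-supplemented RPMI 1640.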
Pf growth 96h = P. falciparum growth inhibition at 96 hour, primary screen for plastid delayed-death inhibitors | P. falciparum luciferase reporter growth, 96 h | Potency, µM (top dose mostly 28.7 µM), for the others: top-dose activity change, negative = inhibition, hits mostly inhibitors | 6.9% of 320,000 active | AID 504834; also: potency is read from the fitted curve at half-maximal effect; % is scaled to controls: 0 for no effect and ±100 for the full control effect
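Delayed-death screen, second-generation endpoint: infected erythrocytes, 2% hematocrit, 0.05% parasitemia final; 96 hours at 37 C, 5% CO2; luciferase detection reagent; luminescence decrease equals reduced growth.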
* hit, by the source's call; i = inactive; u = inconclusive; x = not tested or not shown; [ ] = dose if it differs, or a comment. Unless noted, calls follow the shape of the dose curve; as a rule, active = well fitted inhibition curve with a large enough effect; inconclusive = small, poorly fitted or top-dose-only effect, or another doubt; inactive = no such curve, though single readings can be large or run the other way.

SMILES | HCMV antiviral | Shiga inhibitor | CHX counter | HCV inhibitor | Pf growth 48h | Pf growth 96h
O=C(COc1coc(CN2CCc3ccccc3C2)cc1=O)Nc1cccc(F)c1 | 14.3 | x | x | u | 6.2% | 4.65µM*
N#Cc1ccc(NCC(=O)Nc2ccc3c(c2)OCCO3)cc1 | -38.0 | -23.5 | 2.0 | -2.3% | -28.9% | 8.2%
CC(=O)c1cccc(NC(=O)Cn2cnc3c2c(=O)n(C)c(=O)n3C)c1 | -1.7 | x | x | x | x | x
CCc1ccc(/C=N/N2CCN(c3ccccn3)CC2)cc1 | -37.9 | 68.4* | 36.8* | -0.8% | 139.4% | 42.0%
Nc1nonc1-n1nnc(C(=O)N/N=C/c2cc(Br)ccc2O)c1CNc1ccccc1 | -92.7* | -11.5 | -11.5 | 10µM* | u | u
COc1cccc(CNC(=O)c2ccc(Cl)c(S(=O)(=O)N3CCOCC3)c2)c1 | 0.0 | x | x | u | 8.28µM* | 6.57µM*
O=c1cc(Nc2ccc3c(c2)OCCO3)[nH]c(=O)n1Cc1ccc(F)cc1 | -5.3 | 48.5* | 29.1* | -9.7% | 6.7% | 0.0%
CCC(C)C(=O)OC1CC(O)C=C2C=CC(C)C(CCC(O)CC(O)CC(=O)O)C21 (stereo not given) | x | x | x | x | -12.3% | -24.0%
Cc1ccc2oc(C(=O)NCC(c3ccco3)N3CCCC3)c(C)c2c1 (stereo not given) | -15.3 | 40.7 | 20.4* | 31.6µM* | -14.5% | u
C/C(=N\NC(=O)COc1ccccc1[N+](=O)[O-])c1cccs1 | 37.0 | 65.7* | 43.3* | -27.8% | 74.5% | 29.6%
Cc1nn(CC(=O)NCc2ccc(N(C)C)cc2)c(=O)c2c(C)n(-c3ccc(Cl)cc3)nc12 | -18.3 | x | x | x | x | x
COc1ccc(CNc2cc(C)nc3ncnn23)c(OC)c1 | -81.4* | 2.3 | 5.7 | u | x | u
C=C(C)c1cccc(C(C)(C)NC(=O)Nc2nnc(C(C)C)s2)c1 | -101.4* | -1.3 | 0.5 | u | 27.1% | 11.7µM*
CCC1=NN(C(=O)c2cccc(Br)c2)C(O)(c2ccc(Br)cc2)C1 (stereo not given) | -71.4* | 70.4* | 40.8* | 15.8µM* | u | u
Cn1c(-c2ccc(N)cc2)nc2ccccc21 | 67.6 | 74.8* | 56.4* | -26.6% | 60.6% | 321.6%
Cc1cc(C)c(S(=O)(=O)Cc2ccccc2)c(=O)[nH]1 | -11.4 | -2.6 | -1.9 | 14.2% | 0.6% | u
O=C(/C=C/c1c(Cl)nc2ccccn12)N1CCCCC1 | -35.4 | 49.4 | 38.5* | -22.0% | 70.4% | 111.5%
Cc1ccc2[nH]c(C(=O)N/N=C/c3ccc([N+](=O)[O-])cc3)c(C)c2c1 | 49.6 | 16.3 | -2.1 | u | 13.1% | 13.9%
CCCCn1c(N)c(N(CC(C)C)C(=O)C2CCN(S(=O)(=O)c3ccc(F)cc3)CC2)c(=O)[nH]c1=O | -3.6 | -4.5 | -3.4 | 13.0% | u | u
CC1(C)N=C(N)N=C(N)N1c1ccccc1 | -29.6 | -5.0 | -4.5 | u | x | 0.738µM*
CC(C)CC(=O)NCC(c1ccc2c(c1)OCO2)N1CCN(c2ccccc2)CC1 (stereo not given) | 18.9 | x | x | x | x | x
COC(=O)[C@@H]1[C@@H](C#N)C2(c3ccccc3-c3ccccc32)N(c2ccc(Cl)cc2)N1C#N | -27.2 | 46.6* | 11.8* | u | -19.9% | -4.7%
COCCCNC(=O)COc1ccc2oc3c(c2c1)CCCC3 | -1.3 | 0.4 | -4.0 | -12.0% | 0.2% | -5.1%
COc1ccc(N2CCN(C(=O)CSc3nnc(-c4ccc5[nH]c(C)c(C)c5c4)o3)CC2)cc1 | 32.2 | -8.0 | -1.6 | -15.8% | u | 3.29µM*
CCc1cc(C(=O)N2CCCC(C(=O)c3ccc(Oc4ccccc4)cc3)C2)n(C)n1 (stereo not given) | u | -3.5 | -1.5 | u | u | 0.0%
Cc1ccc(OCC(=O)Nc2nc(-c3ccc(Br)cc3)ns2)cc1 | 26.2 | x | x | x | x | x
CCOC(=O)C1(C(C)C)Oc2ccccc2C(c2ccc(OC)cc2)=C1C(=O)OC (stereo not given) | x | i | 4.5 | x | x | x
